From PubChem BioAssay (NCI)
Compounds without any hit were thinned out: in the full panel of roughly 83,000, 20% have a hit.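 Method: cells in 96-well plates; compound added at one concentration; 48 h incubation; percent growth measured; values under 10 scored active.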 A number with no mark means an inactive call. Calls of active or inactive are those of the source.

Assays:
Test in all cases: NCI-60 one-dose screen, 48 h (100 = growth as untreated, 0 = no growth, -100 = all killed)
Settings in all cases: 10 µM
K-562 leukemia = tested on: K-562 leukemia
MALME-3M melanoma = tested on: MALME-3M melanoma
MDA-MB-231 breast = tested on: MDA-MB-231 breast
RXF 393 renal = tested on: RXF 393 renal
SF-268 CNS = tested on: SF-268 CNS
SF-295 CNS = tested on: SF-295 CNS
SF-539 CNS = tested on: SF-539 CNS
UACC-257 melanoma = tested on: UACC-257 melanoma
M14 melanoma = tested on: M14 melanoma
HCT-15 colon = tested on: HCT-15 colon

Row | Compound | growth (K-562 leukemia) | growth (MALME-3M melanoma) | growth (MDA-MB-231 breast) | growth (RXF 393 renal) | growth (SF-268 CNS) | growth (SF-295 CNS) | growth (SF-539 CNS) | growth (UACC-257 melanoma) | growth (M14 melanoma) | growth (HCT-15 colon)
1 | O=C1/C(=C/c2ccc([N+](=O)[O-])o2)Oc2ccccc21 | 1.24% (active) | -40.6% (active) | -17.3% (active) | -74.9% (active) | -10.8% (active) | 79.2% | -40.7% (active) | -8.85% (active) | 13.8% | 1.63% (active)
2 | c1ccc([C@H]2CN3CCSC3=N2)cc1 | 91.8% | 92.3% | 101% | 101% | 111% | 91.3% | 87.8% | 104% | 85.8% | 108%
3 | Nc1ncnc2[nH]c(=O)[nH]c12 | 46.5% | 104% | 91.4% | 22.1% | 89% | 85.1% | 87% | 103% | 94.6% | 96.3%
4 | COC(=O)[C@@H]1[C@H](O)[C@H](C)[C@H](O)[C@@](C)(O)/C=C\C=C(C)C(=O)Nc2c(C)c(OC(C)=O)c3c(c2O)C(=O)C(C)=C2OCOC(=C23)C(C)=C[C@@](C)(O)[C@H](O)[C@@H](C)[C@H]1OC(C)=O | 89% | 101% | 98.8% | 104% | 113% | 98% | 100% | 107% | 122% | 74.7%
5 | COc1ccc(-c2cc(-c3cccc(NS(C)(=O)=O)c3)nc(N)c2C#N)cc1 | 14.3% | 2.95% (active) | 30.4% | 16.3% | 29.9% | 0.458% (active) | 5.27% (active) | 79.1% | 6.36% (active) | 30.5%
6 | COc1ccc(-c2ccc(-c3ccc(C(=N)N)cn3)o2)cc1 | 24.7% | 39.4% | 47.4% | 85.7% | 81.2% | 68.7% | 79.7% | 62.8% | 75.3% | 59.8%
7 | COC(=O)C1=NNC(=S)N(c2cc(C)[nH]n2)C(=O)C1 | 93.7% | 93.2% | 110% | 111% | 102% | 96.3% | 102% | 100% | 102% | 102%
8 | CCCCCCCCCCCCCCCCCCOCC(COCCOCC[N+]1(CCCCCC(=O)[O-])CCCC1)Oc1ncccn1 (stereo not given) | 19.8% | 82.9% | 51.9% | 28.3% | 32.6% | 26.9% | 36.8% | 45.5% | 30% | 56.3%
9 | CC(C)(C#N)Nc1ccccc1 | 102% | 104% | 100% | 101% | 113% | 77.7% | 96.2% | 98.5% | 107% | 99%
10 | CC1(C)OC2=C(CC1Br)C(=O)C(=O)c1ccccc12 (stereo not given) | -5.94% (active) | -90.9% (active) | -25.1% (active) | -97.9% (active) | -87.6% (active) | -84.5% (active) | -82% (active) | -89.3% (active) | -91.2% (active) | -58.5% (active)
11 | O=C(N/N=C/c1ccccc1O)C(O)(c1ccccc1)c1ccccc1 | 52.9% | 74% | 60.5% | 85.2% | 46.8% | -12.8% (active) | 60.6% | 68.6% | 57.4% | 32%
12 | CC(=O)c1nc2ccccc2n1CCNC(N)=O | 44.1% | 55.8% | 77.2% | 90.9% | 71.9% | 127% | 79.7% | 94.8% | 73.8% | 103%
13 | Clc1ccc(Sc2nc(NC3CC3)nc(Sc3ccc(Cl)cc3)n2)cc1 | 75.2% | 80.7% | 81.1% | 79.1% | 79.3% | 67.4% | 95% | 89.6% | 86.2% | 71.3%
14 | OCC1OC(n2cnc3c(N/N=C\c4ccccn4)ncnc32)C(O)C1O (stereo not given) | 17.6% | -14.6% (active) | 42.5% | 33.4% | 21.5% | -1.12% (active) | 9.72% (active) | 38% | 8.81% (active) | 25.8%
15 | COc1ccc(/C=C2/CN(CCC#N)C/C(=C\c3ccc(OC)cc3)C2=O)cc1 | 1.95% (active) | -44.7% (active) | -25.4% (active) | -63% (active) | 0.448% (active) | -32.7% (active) | 9.73% (active) | 17.4% | 0.654% (active) | 0.438% (active)
16 | CCCCC/C=C/C(=O)CCc1ccc(O)c(OC)c1 | 59.9% | 23% | 79.3% | 74.6% | 86.9% | 96.4% | 90.1% | 91.9% | 80.7% | 88.2%
17 | CCN1Cc2c(/C=C/c3ccccc3)nc3ccc(OC)cc3c2N(c2cccc(Cl)c2)C1 | 51.1% | 95.9% | 74% | 107% | 102% | 92.8% | 75.1% | 41.5% | 78.4% | 57.8%
18 | COc1ccc(Nc2nc3ccc(NC(=O)NC4CCCCC4)cc3[nH]c2=O)cc1 | 77.1% | 102% | 70.8% | 48.1% | 91.4% | 82.6% | 68.8% | 90.4% | 103% | 83.2%
19 | S=c1[nH]ccn1-c1c(Cl)cccc1Cl | 103% | 109% | 102% | 106% | 118% | 99.1% | 94.4% | -4.51% (active) | 98.1% | 100%
20 | Cc1ccc(NC(=O)NC2CCCCC2)cc1 | 98% | 108% | 115% | 102% | 108% | 105% | 102% | 80.6% | 107% | 96.3%
21 | O=c1[nH]c(-c2ccc(Cl)cc2)nc2sc3c(c12)CCCC3 | 69.5% | 108% | 97.8% | 89.1% | 50.7% | 32.9% | 72.1% | 103% | 68.2% | 81.1%
22 | O=C(N/N=C/c1ccccc1)C(Oc1ccccc1)c1ccccc1 (stereo not given) | 79% | 71.8% | 102% | 100% | 97.1% | 93.7% | 93.7% | 96.7% | 95.6% | 91.9%
23 | COc1cc(-c2nc(Nc3nc4ccccc4s3)[nH]c(=O)c2C#N)cc(OC)c1O | 100% | 118% | 106% | 105% | 123% | 116% | 108% | 102% | 96.3% | 107%
24 | CN(C)N=Nc1nn(C(=O)Nc2ccc(Cc3ccccc3)cc2)c2ccccc12 | 18.4% | 53.8% | 58.2% | 94.8% | 63.5% | 9.64% (active) | 4.93% (active) | 29.3% | 20.4% | 36.2%
25 | COc1ccc(-c2cc(/C=C3\C(=O)Nc4ccc(OC)cc43)[nH]n2)cc1 | 15.6% | 35.1% | 59.2% | 48% | 42% | 1.93% (active) | 24.8% | 68.8% | 35.7% | 22.8%
26 | O=[N+]([O-])c1ccc(Oc2cc(Cl)c(Cl)cc2Cl)c(C(F)(F)F)c1 | 93.8% | 107% | 96.4% | 96.4% | 101% | 91.7% | 95.3% | 100% | 101% | 92.2%
27 | COc1ccc(N=C2C(=Nc3ccc(OC)cc3)N(c3ccc(N(C)C)cc3)C(=S)N2c2ccc(OC)cc2)cc1 | 61.9% | 72.9% | 90.2% | 106% | 90.2% | 2.47% (active) | 54.2% | 76.1% | 65.3% | 74.4%
